Source: PubChem BioAssay (NCI)
The panel holds about 79,000 compounds, 15% with a hit somewhere; the sample as a whole holds those more often. No stated cut-off is given here; in the data, active means growth inhibition above about 70%; inactive means the rest.

Tests used:
[1] = NCI Yeast Anticancer Drug Screen. Data for the rad50 strain (AID 155);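 further: 0% = growth of vehicle-only cultures of the same strain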; conditions: S. cerevisiae rad50 strain growth inhibition; at 50.0 µM; stronger effect = higher value
Summary of the method: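 Cells are treated with compound, grown, and their growth is then scored against vehicle-only cultures of the same repair-deficient yeast strain.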

[2] = NCI Yeast Anticancer Drug Screen. Data for the mec2-1 strain (AID 157); conditions: S. cerevisiae mec2-1 strain, at 50.0 µM, stronger effect = higher value
Summary of the method: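 Readout is yeast growth inhibition, normalised to vehicle-treated controls, in the mec2-1 strain exposed to compound.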

[3] = NCI Yeast Anticancer Drug Screen. Data for the sgs1 mgt1 strain (AID 161);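 further: 0% = growth of cultures given vehicle only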; conditions: S. cerevisiae sgs1 mgt1 strain, at 50.0 µM, stronger effect = higher value
Summary of the method: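 Growth of a repair-deficient yeast mutant was monitored after compound treatment and expressed as inhibition relative to vehicle-treated cultures.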

[4] = NCI Yeast Anticancer Drug Screen. Data for the cln2 rad14 strain (AID 165);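 further: 0% = growth equal to vehicle treated cultures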; conditions: S. cerevisiae cln2 rad14 strain, at 50.0 µM, stronger effect = higher value
Summary of the method: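 Relative to vehicle controls, growth inhibition of compound-treated cln2 rad14 yeast was recorded.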

[5] = NCI Yeast Anticancer Drug Screen. Data for the bub3 strain (AID 167); conditions: S. cerevisiae bub3 mutant strain, at 50.0 µM, stronger effect = higher value
Summary of the method: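 Part of a panel of yeast mutants defective in DNA damage repair or cell cycle regulation. Each strain is grown with compound, and inhibition is calculated relative to solvent-treated cultures.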

[6] = NCI Yeast Anticancer Drug Screen. Data for the mlh1 rad18 strain (AID 175); conditions: S. cerevisiae mlh1 rad18 strain growth inhibition; at 50.0 µM; stronger effect = higher value
Summary of the method: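 Test agents were incubated with a yeast strain of defined genotype (DNA damage repair defect). Inhibition of growth was derived by comparison with vehicle-exposed cultures.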

Measured: growth inhibition

O=C(OCc1ccccc1CN1CCCC1)c1ccc(Br)cc1
inactive: [1] 11% | [2] -6.05% | [3] -9.9% | [4] -16.9% | [5] 20.1% | [6] -17.9%

CCCCCCCCCCCCCCCC(=O)OC/C=C/COC(=O)c1ccccc1
inactive: [1] 22.9% | [2] -9.7% | [3] -6.25% | [4] -2.95% | [5] 2.65% | [6] -13%

CCC(=O)c1ccc(O)c(C)c1
inactive: [1] 4.85% | [2] -2.9% | [3] 0.2% | [4] -2.6% | [5] 37.7% | [6] 2.45%

CCCC(O)C(C)[N+](=O)[O-] (stereo unspecified)
inactive: [1] 7.25% | [2] 4.5% | [3] -0.65% | [4] 4.75% | [5] 4.2% | [6] 0.6%

Cn1c(=O)c2c(nc(Cl)n2Cc2ccc([N+](=O)[O-])cc2)n(C)c1=O
inactive: [1] -2.35% | [2] 20% | [3] -2.55% | [4] -39.3% | [5] 20.1% | [6] 1%

O=C1c2ccccc2C(=O)N1CC1(C(=O)O)NCCS1(=O)=O (stereo unspecified)
inactive: [1] 3.3% | [2] -7.5% | [3] -22.3% | [4] 26.8% | [5] -48.9% | [6] 10.1%

N=c1ccc2ccccc2n1O
inactive: [1] 10.6% | [2] -3.85% | [3] -4.2% | [4] -49.1% | [5] 7.2% | [6] -7.9%

Clc1ccccc1OCCNC1CC1
inactive: [1] 20.7% | [2] -0.1% | [3] -10.8% | [4] -45% | [5] 4.95% | [6] 1.7%

CCCCCCCCn1nnnc1N
inactive: [1] -1.1% | [2] 21% | [3] 1.45% | [4] 0.5% | [5] 20.7% | [6] 8.1%

S=C(NCCNC(=S)SCc1c(Cl)c(Cl)c(Cl)c(Cl)c1Cl)SCc1c(Cl)c(Cl)c(Cl)c(Cl)c1Cl
inactive: [1] 48.1% | [2] 14.3% | [3] 24.6% | [4] -8.85% | [5] -0.7% | [6] 59.8%

Cc1ccc(S(=O)(=O)Nn2c(O)c(C#N)c(-c3ccc([N+](=O)[O-])cc3)c(C#N)c2=O)cc1
inactive: [1] 4.8% | [2] 6.9% | [3] -7.9% | [4] 15.6% | [5] -13.2% | [6] -8.8%

Cc1ccc(CNC(=O)NCCCCCCNC(=O)NCc2ccc(C)cc2)cc1
inactive: [1] -29.4% | [2] -6.45% | [3] -9.95% | [4] -20.3% | [5] -2.95% | [6] -1.1%

CCN(CC)CCNc1nc(N)c(C#N)c(C#N)c1C#N
inactive: [1] 5.8% | [2] -14.4% | [3] -4.55% | [4] 9% | [5] -8.3% | [6] 1.45%

CCN(CC)CC1CCCCN1 (stereo unspecified)
inactive: [1] -10.1% | [2] -15.7% | [3] 1.95% | [4] 29.6% | [5] 1.4% | [6] 2.55%

COC1OC(COS(=O)(=O)c2ccc(C)cc2)C(N(C)C(C)=O)C1OS(=O)(=O)c1ccc(C)cc1 (stereo unspecified)
inactive: [1] 8.65% | [2] -8.3% | [3] 16.6% | [4] -2.3% | [5] 2.3% | [6] 0.65%

CC(=O)N(C)N=NCCCl
inactive: [1] 26.2% | [2] 7.2% | [3] 10.2% | [4] -29.1% | [5] 12% | [6] 3.85%

CCCCCCCCCCCCCCCCCCNC(=O)N1CCCCC1C (stereo unspecified)
inactive: [1] 10.2% | [2] -3.9% | [3] -14.7% | [4] -24.1% | [5] -3.9% | [6] 14.3%

O=C(O)C1Cc2ccccc2OC1=O (stereo unspecified)
inactive: [1] -18% | [2] -25.6% | [3] -16.7% | [4] 0.6% | [5] 0.35% | [6] -21.6%

C=C(C)C(=O)OC1C/C(CO)=C\C(O)C/C(C)=C/C2OC(=O)C(=C)C21 (stereo unspecified)
inactive: [1] 55% | [2] 31.1% | [3] 33.7% | [4] 48% | [5] 41.5% | [6] -46.7%

CC(=O)Nc1ccc(Cc2[nH]c(=O)[nH]c(=O)c2Br)cc1
inactive: [1] 4.3% | [2] -30.9% | [3] -19.6% | [4] -0.6% | [5] 1.05% | [6] -16.2%

CCOC(=O)C1=C(C)N(C2OC(COC(=O)c3ccccc3)C(OC(=O)c3ccccc3)C2OC(=O)c2ccccc2)C(=S)NC1c1ccccc1 (stereo unspecified)
inactive: [1] -0.8% | [2] -27.1% | [3] 10.6% | [4] -2.6% | [5] -4.85% | [6] -6.05%

Fc1ccc(C2=NOC3COC4C=CC=CC4OCC23)cc1 (stereo unspecified)
inactive: [1] -29.2% | [2] -34.9% | [3] -22.9% | [4] -9.15% | [5] -45.1% | [6] -42.2%

S=c1[nH]nc(-c2ccccc2)n1/N=C\c1ccc(-c2ccc(Cl)cc2)o1
inactive: [1] 6.4% | [2] -21.5% | [3] -0.7% | [4] 14.8% | [5] -2.35% | [6] 5.5%

O=C(Nc1ccccc1-c1n[nH]c(=S)[nH]c1=O)C(F)(F)F
inactive: [1] -2.45% | [2] 2.05% | [3] -10.3% | [4] -7.35% | [5] -65.8% | [6] 30.8%

CC1O[C@@]2(CC[C@H]3[C@@H]4CCC5=CC(=O)CC[C@]5(C)[C@H]4CC[C@@]32C)C1=O (stereo partly specified)
inactive: [1] -0.55% | [2] 4.95% | [3] 11.4% | [4] -16.8% | [5] 26.9% | [6] 25.9%

O=C(CC(C(=O)c1cccs1)c1cccs1)c1ccccc1Cl (stereo unspecified)
inactive: [1] -10% | [2] -27.6% | [3] -12.6% | [4] -11.3% | [5] -3.8% | [6] -8.15%

CC1(C)N=C(N)N=C(N)N1c1cccc(OCCCOc2ccc([N+](=O)[O-])cc2)c1
inactive: [1] -31.9% | [2] -23.6% | [3] -17.1% | [4] -44.9% | [5] -7.8% | [6] -26.4%

CCN(CC)c1nc(NNS(=O)(=O)c2ccccc2)nc(N(CC)CC)n1
inactive: [1] -3.6% | [2] -5.2% | [3] 4.3% | [4] -13.1% | [5] -4.3% | [6] 11%

O=C(Nc1cccc(Cc2cccc(NC(=O)c3ccccc3)c2)c1)c1ccccc1
inactive: [1] 5.65% | [2] -1.9% | [3] -11.9% | [4] -41.1% | [5] -2.35% | [6] -0.35%

Cc1cc(O)c(C(C)C)cc1CN1CCCCC1
inactive: [1] 0% | [2] -25.1% | [3] -14.2% | [4] 0.15% | [5] -2.85% | [6] -3.3%

C[C@@H](Oc1ccc(Oc2cnc3ccc(Cl)cc3n2)cc1)C(=O)O
inactive: [1] 15.8% | [2] 5.4% | [3] 4.2% | [4] 37.8% | [5] 15.2% | [6] 3.95%

CCCCCC/C(C)=N\NC(N)=O
inactive: [1] 29.9% | [2] 14.4% | [3] 11.6% | [4] 12.4% | [5] -0.95% | [6] -23.1%

COc1ccc2c(CCNC(C)=O)c(C(C)=O)[nH]c2c1
inactive: [1] -9.65% | [2] -3.25% | [3] 12.4% | [4] 15.5% | [5] -12.3% | [6] 36.1%

CCCCC(C(=O)O)C1CCCCC1 (stereo unspecified)
inactive: [1] -12.3% | [2] 17.4% | [3] 23.4% | [4] -11.9% | [5] -12.2% | [6] -1%

O=C(CSSCC(=O)Nc1ccc(Br)cc1)Nc1ccc(Br)cc1
inactive: [1] 28.8% | [2] 2.45% | [3] -11.5% | [4] 18.6% | [5] -6.4% | [6] 26.4%

CC1(C)CC2C(C1=O)C1(C)CCCC2(C)C1=O (stereo unspecified)
inactive: [1] -11.8% | [2] -7.1% | [3] -26.6% | [4] -14.8% | [5] 3% | [6] -46.5%

COc1ccc(C(c2cc3c(cc2O)OCO3)N2CCN(C(c3cc4c(cc3O)OCO4)c3ccc(OC)cc3OC)CC2)c(OC)c1 (stereo unspecified)
inactive: [1] -15.1% | [2] 1.55% | [3] 30.2% | [4] 23.1% | [5] -11.9% | [6] 3.45%

O=c1[nH]c(Nc2cccc(CO)c2)nc2nc[nH]c12
inactive: [1] 5.35% | [2] -11% | [3] -25.8% | [4] 0.9% | [5] -15.7% | [6] -26.4%

CN(C)N=Nc1cccc(Cl)c1
inactive: [1] 25.9% | [2] 0.6% | [3] 10.3% | [4] 16.2% | [5] 8.8% | [6] 14.2%

CCC(O)(CC)c1ccc2ncccc2c1
inactive: [1] 3.6% | [2] 6.05% | [3] 7.7% | [4] -19.1% | [5] -6.65% | [6] 7%

NNC(=O)CCC(=O)NC1C2CC3CC(C2)CC1C3 (stereo unspecified)
inactive: [1] -23.6% | [2] -15.4% | [3] -18.6% | [4] -0.85% | [5] -10.7% | [6] 25.2%
